# PMC4336329 (PLoS ONE, 2015)
# The campaign covered roughly 310,000 compounds. About 14,000 (4.5%) showed an effect of 50% or more. Effects have a minus sign here. This excerpt belongs to a sample that is enriched for strong results.
# Molecular target: human ether-à-go-go-related gene (hERG) potassium channel (human, UniProt Q12809)
# Assay: primary screen, population patch clamp on CHO cells stably expressing hERG; higher = less effect of the substance
# 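Further: peak tail current of the secondary pulse compared with the same well before compound.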
# Sequence of human ether-à-go-go-related gene (hERG) potassium channel (Q12809 whole entry, looked up): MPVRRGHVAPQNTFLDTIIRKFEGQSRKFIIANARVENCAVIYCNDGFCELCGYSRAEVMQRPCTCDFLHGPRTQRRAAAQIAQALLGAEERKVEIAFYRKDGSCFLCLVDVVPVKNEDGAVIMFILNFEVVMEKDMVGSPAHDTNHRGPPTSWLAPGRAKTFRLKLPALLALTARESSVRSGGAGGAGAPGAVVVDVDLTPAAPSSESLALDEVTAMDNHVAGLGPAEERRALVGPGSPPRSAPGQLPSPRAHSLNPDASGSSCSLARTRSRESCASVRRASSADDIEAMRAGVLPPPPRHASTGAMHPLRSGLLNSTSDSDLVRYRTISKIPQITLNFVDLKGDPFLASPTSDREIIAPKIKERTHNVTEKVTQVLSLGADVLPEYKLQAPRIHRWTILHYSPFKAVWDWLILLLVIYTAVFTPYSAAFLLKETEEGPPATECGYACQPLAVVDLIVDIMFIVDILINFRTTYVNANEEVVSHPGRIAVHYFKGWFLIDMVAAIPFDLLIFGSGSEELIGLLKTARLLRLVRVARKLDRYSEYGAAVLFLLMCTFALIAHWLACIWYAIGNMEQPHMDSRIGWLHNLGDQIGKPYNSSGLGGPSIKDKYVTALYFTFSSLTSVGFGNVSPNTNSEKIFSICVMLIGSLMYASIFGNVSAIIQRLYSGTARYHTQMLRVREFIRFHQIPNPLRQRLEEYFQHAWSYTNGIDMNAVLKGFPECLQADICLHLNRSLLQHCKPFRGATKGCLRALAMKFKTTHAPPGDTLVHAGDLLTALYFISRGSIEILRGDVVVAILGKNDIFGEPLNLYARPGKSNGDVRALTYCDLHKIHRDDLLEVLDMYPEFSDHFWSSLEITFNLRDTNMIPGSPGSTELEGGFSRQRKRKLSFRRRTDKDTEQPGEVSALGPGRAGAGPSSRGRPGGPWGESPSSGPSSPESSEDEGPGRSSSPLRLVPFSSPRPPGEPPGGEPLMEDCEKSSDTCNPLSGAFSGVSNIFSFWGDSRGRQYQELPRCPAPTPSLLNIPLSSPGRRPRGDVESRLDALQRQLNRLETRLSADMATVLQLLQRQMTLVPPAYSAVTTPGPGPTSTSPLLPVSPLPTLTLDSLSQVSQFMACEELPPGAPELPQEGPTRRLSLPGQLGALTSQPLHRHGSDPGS
row,Structure (SMILES),"hERG current change (%, negative = inhibition) at 10uM"
1,O=C(N/N=C\c1ccc(O)c([N+](=O)[O-])c1)C1COc2ccccc2O1 (stereo not shown),-4.56%
2,Cl.OC1(CN2CCOCC2)C2CC3CC(C2)CC1C3 (stereo not shown),11%
3,Cc1nn(-c2ccccc2)c(C)c1NC(=O)COC(=O)C1CC(=O)N(CCc2ccccc2)C1 (stereo not shown),9.52%
4,COc1ccc2sc3ccccc3c(=O)c2c1,-10.1%
5,COCCN(C(=O)CCCC(=O)Nc1ccccn1)C(C(=O)NC1CCCC1)c1ccc(C)cc1 (stereo not shown),-5.66%
6,CN1C(C(=O)NCc2ccccc2)CC2Cn3c(nc4cc5ccccc5cc43)C21 (stereo not shown),-67.9%
7,O=S(=O)(NC1CCSc2ccccc21)c1ccc(Cl)nc1 (stereo not shown),-18.1%
8,CCOC(=O)c1c(C)n(CC(O)CN(C)C)c2cc(Br)c(OC)cc12.Cl (stereo not shown),-51.5%
9,Cc1ccc(S(=O)(=O)N2CCN(C(=O)c3ccc(-n4cncn4)c([N+](=O)[O-])c3)CC2)cc1C,-72.7%
10,Nc1ccccc1Nc1ccncc1[N+](=O)[O-],20%
11,Cc1ccc(-c2noc(CCC(=O)NCC3CCN(Cc4cccc(C)c4)CC3)n2)cc1,-63.8%
12,COc1ccc(CN(C)CC(=O)Nc2ccc(Cl)cc2F)c(OC)c1.O=C(O)C(=O)O,-16.1%
13,CCCCOC(=O)C(C)Sc1n[nH]c(=O)[nH]c1=O (stereo not shown),-5.93%
14,COc1ccc(NC(=O)C(C)Sc2ccccc2)cc1 (stereo not shown),1.14%
15,Cc1ccc([N+](=O)[O-])c(OCCCN2CCCCCC2)c1.O=C(O)C(=O)O,-58.6%
16,Cc1ccc(NC(=S)N=Nc2c(O)[nH]c3ccccc23)cc1,9.41%
17,CCOc1ccc(/C=N/NC(=O)c2ccccc2O)cc1CN1CC2CC(C1)c1cccc(=O)n1C2 (stereo not shown),-16.7%
18,Cc1cc(C)cc(NC(=O)CN2C(=O)C3CC=CCC3C2=O)c1 (stereo not shown),4.39%
19,Cc1cccc(CN2CCN(CC(C)C)C(CCO)C2)n1 (stereo not shown),17.7%
20,Cc1cccc(/C=N/NC(=O)Cc2ccc(Cl)cc2)c1O,18.6%
21,COc1cc(C(=O)OCC(=O)Nc2ccc(SC(F)F)cc2)cc(OC)c1OC,-55.7%
22,Cc1nc(NCCCn2ccnc2)c2oc3ccccc3c2n1.Cl,-69.8%

row,Structure (SMILES),"hERG current change (%, negative = inhibition) at 10uM"
1,CCCC(=O)Nc1ccc(NC(=O)c2ccccn2)cn1,-8.57%
2,Cl.NS(=O)(=O)c1ccc(CCNC/C=C/c2ccccc2)cc1,-48.7%
3,O=c1[nH]c(=O)n(-c2ccccc2Cl)c(O)c1C=NCCN1CCCCC1,6.09%
4,Cc1ccc(C)c(NC(=O)CCN2CC(C)OC(C)C2)c1 (stereo not shown),1.59%
5,O=C(CCNC(=O)C1CCN(S(=O)(=O)c2ccccc2)CC1)NCc1ccc(Cl)cc1,8.88%
6,CCOC(=O)C1CCN(S(=O)(=O)c2c(C)noc2C)CC1,-37.9%
7,c1ccc(C(c2nnnn2Cc2cccs2)N2CCN(C3CCCC3)CC2)cc1 (stereo not shown),-46.3%
8,N/C(=N\OC(=O)COc1ccc2ccccc2c1)c1ccccn1,-1.39%
9,O=C(Nc1cccc(F)c1)C1C2C=CC3(CN(CCCN4CCOCC4)C(=O)C13)O2 (stereo not shown),-8.87%
10,Cc1ccc(CN2CCN(/N=C/c3ccc(C(=O)O)cc3)CC2)cc1,5.6%
11,O=C(c1cccs1)N(CCN1CCCCC1)CC1CCCN(C2CCCC2)C1 (stereo not shown),1.03%
12,CCn1c(=O)c(CCC(=O)N2CCN(c3ccccn3)CC2)c(C)c2c(C)nn(-c3ccccc3)c21,-17.8%
13,Cc1cc(N2CCc3ccccc32)n2ncnc2n1,-0.558%
14,CCn1c(SCc2ccccc2)nnc1-c1ccc(S(=O)(=O)N2CCCCC2)cc1,-36.2%
15,CCCCNC(=O)N1CCN(Cc2ccc(F)cc2)CC1,-11.3%
16,CN(C)c1ccc(CN(C(=O)c2cc3ccccc3oc2=O)C2CCS(=O)(=O)C2)cc1 (stereo not shown),-11.8%
17,COc1ccc(N2CC(NC(=O)c3cccc4ccccc34)CC2=O)cc1OC (stereo not shown),-2.85%
18,O=C(c1ccccc1F)N1CCN(c2ccccc2F)CC1,-2.08%
19,Cc1ccc(C(=O)Nc2ccc3c(c2)nc(CCNC(=O)c2ccco2)n3C)cc1,8.06%
20,CCOC(=O)c1c(NC(C)=O)sc2c(OC(C)=O)cccc12,8.8%
21,O=C1CC(N2CCN(C3CCc4ccccc4C3)CC2)C(=O)N1c1ccccc1 (stereo not shown),-64.6%
22,COc1ccccc1CCCNC(=O)C1CCC(=O)N(CCc2ccc(Cl)cc2)C1 (stereo not shown),-60.5%

row,Structure (SMILES),"hERG current change (%, negative = inhibition) at 10uM"
1,Cn1c(=O)[nH]c(=O)c2c1nc(SCCN1CCOCC1)n2CCCc1ccccc1,-46.9%
2,O=C(C1CCN(C2CCN(Cc3ccc4c(c3)CCO4)CC2)CC1)N1CCCC1,-43%
3,CCOc1ccc(Nc2cc(C)nc3ccc(C)cc23)cc1,-69.6%
4,CC(C)(C)S(=O)(=O)/C(C#N)=N/Nc1ccc(C#N)cc1,22.1%
5,O=C(C1CCCC1)N1CCN=C1SCc1cccc([N+](=O)[O-])c1,-19.3%
6,CC(C)c1ccc(S(=O)(=O)c2n[nH]n3c2nc(=O)c2ccccc23)cc1,-16.7%
7,CN1CCN(CC(=O)Nc2c(C(=O)C3CC3)oc3ccccc23)CC1,-52.4%
8,COc1ccc2cc(C3(C)NC(=O)NC3=O)ccc2c1 (stereo not shown),-0.239%
9,Cc1ccccc1NC(=O)c1c(C)[nH]c(=S)c(C#N)c1-c1ccc(Cl)cc1,21.1%
10,CCN(CC)S(=O)(=O)c1ccc(N2CCN(c3ccccc3O)CC2)nc1,-52.8%
11,CC1CCN(C(=O)COc2ccc3ccccc3c2Br)CC1,11.8%
12,COc1ccc(C(=O)CCc2ccc(OC)c(OC)c2)cc1,-10.3%
13,CCOc1ccc(C(=O)NC(=S)Nc2ccccc2N2CCCCC2)cc1[N+](=O)[O-],11.7%
14,O=C(CSc1nc2ccccc2c(=O)n1-c1ccccc1F)NC1CCS(=O)(=O)C1 (stereo not shown),-57%
15,O=C(/C=C/c1ccccc1Cl)N(Cc1cccs1)C1CCS(=O)(=O)C1 (stereo not shown),-31.5%
16,Cc1cc(C)c(S(=O)(=O)N2CCN(C(=O)c3ccc4c(c3)OCO4)CC2)c(C)c1,-31.4%
17,CCN1CCCC1CNC(=O)c1cc2c(-c3cccc(OC)c3)nn(C)c2s1 (stereo not shown),-46.3%
18,CC(C(=O)OCC(=O)c1ccc([N+](=O)[O-])cc1)N1C(=O)C2C3C=CC(C3)C2C1=O (stereo not shown),-43%
19,NS(=O)(=O)c1ccc(Oc2ccc(S(N)(=O)=O)cc2)cc1,0.75%
20,CCN(CC)CCN(C(=O)c1cc(Cl)sc1Cl)c1nc2cc3c(cc2s1)OCO3.Cl,-24.7%
21,N/C(=N\OC(=O)Cc1ccc([N+](=O)[O-])cc1)c1cccc(Br)c1,3.08%
22,CN1CCN(c2nc(Nc3ccc(O)cc3)nc3ccccc23)CC1.Cl,-34.9%

row,Structure (SMILES),"hERG current change (%, negative = inhibition) at 10uM"
1,CCN1CCN(C(=O)C2CCN(Cc3nc(-c4cccc(Cl)c4)oc3C)CC2)CC1,-42.9%
2,Cc1ccc(NC(=O)/C(=C/c2cccc([N+](=O)[O-])c2)NC(=O)C2CCCCC2)c(C)c1,-18.7%
3,CN1CCN(S(=O)(=O)c2ccc(Nc3cccc(Cl)c3)c([N+](=O)[O-])c2)CC1,-20.7%
4,COc1ccc(N(CC(=O)Nc2ccc3c(c2)OCCO3)S(=O)(=O)c2c(C)noc2C)cc1,-6.74%
5,CSc1nnc([C@@H](NC(=O)OC(C)(C)C)C(C)C)o1,-13.6%
6,COc1ccc(CNCC(O)COc2ccc(C(C)(C)c3ccccc3)cc2)cc1.O=C(O)C(=O)O (stereo not shown),-12.3%
7,CCOc1ccc(C(=O)N2CCC3(CC2)NCCc2[nH]cnc23)cc1OCC,22.6%
8,CC(=O)NC(Cc1ccc(F)c(F)c1)C(=O)NC1CCN(C(=O)c2ccc(C)cc2)CC1 (stereo not shown),-12.9%
9,COC(=O)c1[nH]c2ccc(Cl)cc2c1NC(=O)CCN1CCN(C2CCCCC2)CC1,-80%
10,COc1ccc(-c2noc(CN(Cc3nccn3C)C(C)C)n2)cc1,-6.99%
11,COC(=O)c1ccc(N=C2SCC(=O)N2C)cc1,14.3%
12,COC(=O)c1cn(CC(=O)Nc2ccc(OC)cc2)c2ccccc12,8.2%
13,CCOc1cccc2sc(N(CCCN(C)C)C(=O)c3ccc(S(=O)(=O)N(C)CC4CCCO4)cc3)nc12.Cl (stereo not shown),-77.4%
14,O=C(c1cc(=O)[nH]c2ccccc12)N1CCN(c2ccccc2)CC1,2.12%
15,CC[C@@]12C(=O)N(c3cccc(F)c3)C(=O)N1[C@H](c1cccc(C)c1)[C@@H]1C(=O)N(Cc3ccccc3)C(=O)[C@@H]12,0.427%
16,O=c1oc2ccccc2c2c1ncn2-c1ccccc1,-11.8%
17,NCCNC(=O)c1c(NC(=O)c2ccccc2)sc2c1CCCC2,15.4%
18,Cc1cccn2c(=O)c3cc(C(=O)NCCCn4ccnc4)n(C)c3nc12,-11%
19,CC(=O)c1ccc(N2CCN(CC3CCCCC3)CC2)cc1,-24%
20,CN(C)S(=O)(=O)c1cc(NC(=O)Cn2ccsc2=N)ccc1Cl.Cl,-56.3%
21,c1ccc(C[C@H]2CN=C(Nc3ccccc3)N2CC2CCC2)cc1,-63%
22,Cc1nnc(SCC(=O)Nc2ccc3c(c2)OCO3)n(N)c1=O,11.3%
